# Source: PubChem
# The list is not random: actives were taken first. Their share in the collection is about 10%.
# Luciferase inh – blocks purified firefly luciferase enzyme activity | AID 1347043 | Potency, µM (highest dose often 115 µM), hits mostly inhibitors | purified P. pyralis luciferase, luminescence, biochemical | 2.5% of 76,000 active | P08659; also: nearly all actives have a fitted effect of over 65% in size
# Target sequence (P08659 whole entry, looked up): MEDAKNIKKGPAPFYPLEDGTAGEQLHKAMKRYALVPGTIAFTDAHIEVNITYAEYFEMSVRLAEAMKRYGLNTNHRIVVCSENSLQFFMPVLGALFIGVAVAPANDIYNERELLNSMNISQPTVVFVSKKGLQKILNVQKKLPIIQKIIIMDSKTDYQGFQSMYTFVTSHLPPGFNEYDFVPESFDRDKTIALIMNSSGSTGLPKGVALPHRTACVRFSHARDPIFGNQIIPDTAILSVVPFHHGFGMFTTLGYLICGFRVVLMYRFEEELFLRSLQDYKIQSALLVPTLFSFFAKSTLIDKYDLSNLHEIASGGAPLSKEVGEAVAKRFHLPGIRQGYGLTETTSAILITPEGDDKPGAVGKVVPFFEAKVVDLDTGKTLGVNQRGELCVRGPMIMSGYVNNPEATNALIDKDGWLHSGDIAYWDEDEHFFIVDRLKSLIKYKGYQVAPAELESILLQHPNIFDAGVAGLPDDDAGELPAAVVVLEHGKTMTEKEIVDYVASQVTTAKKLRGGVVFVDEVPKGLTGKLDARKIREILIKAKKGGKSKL
#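 Luminescence read by CCD imaging after purified firefly luciferase (10nM final) was added to substrate buffer holding 10uM D-luciferin and 10uM ATP, pH 7.5, pre-dosed with compound.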
# HEK293 tox – cytotoxic compounds in HEK 293 cells | HEK 293 viability, ATP luminescence (CellTiter-Glo), 48-72 h | Potency, µM (top dose mostly 115 µM), most hits filed as inhibitors | 6.6% of 94,000 active; also: nearly all actives have a fitted effect of over 60% in size
#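 CellTiter-Glo luminescence (cellular ATP) was read after 48 or 72 hr of compound exposure at 37 degree Celsius. Cells were HEK 293 plated at 250 cells/well.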
# 3T3 cytotox – NIH 3T3 cell cytotoxicity; Potency, µM (highest dose often 96.7 µM), most hits filed as inhibitors; 4.3% of 94,000 active; NIH 3T3 viability, CellTiter-Glo ATP luminescence, 48-72 h; also: nearly all actives have a fitted effect of over 55% in size
#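 Viability of NIH 3T3 cells after 48 or 72 hr compound treatment at 37 °C was assessed by CellTiter-Glo, with luminescence imaged following a 10 min room-temperature step.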
# hNpr1 antagonist – antagonists of human natriuretic peptide receptor Npr1; HEK293 hNpr1 GloSensor cGMP, ANP-stimulated luminescence; Potency, µM (series often up to 46.3 µM), usual class: inhibitors; 1.6% of 76,000 active; AID 1347048; calls by dose curve; also: nearly all actives have a fitted effect of over 60% in size
#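 Compound pre-incubated 30 min at room temperature on GloSensor-loaded HEK293 cells stably carrying hNpr1 and the pGS-40F cGMP biosensor. Stimulation uses hNppA at 0.1 nM final; luminescence is taken at baseline and 20 min post-agonist.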
# GPT2 inhibitor – GPT2 alanine aminotransferase inhibition; Q8TD30; Potency, µM (highest dose often 57.7 µM), usual class: inhibitors; Recombinant GPT2, coupled pyruvate oxidase/HRP Amplex Red fluorescence; 0.25% of 100,000 active; AID 1671188; also: nearly all actives have a fitted effect of over 60% in size
#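 Fluorescence read-out: pyruvate from GPT2 turnover coupled to pyruvate oxidase, HRP and Amplex Red (0.2mM ThPP, 0.2U/mL PO and HRP, 50uM Amplex final). Substrates 250uM a-KG, 2mM L-alanine; enzyme 10ng/uL; 30 min RT.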
# Hits are given with their value; . = inactive; ? = inconclusive; / = no result given; [ ] = remark or other dose. Unless noted, calls follow the shape of the dose curve; as a rule, active = well fitted curve in the direction sought with a large enough effect; inconclusive = small, poorly fitted or top-dose-only effect, or another doubt; inactive = no such curve, though single readings can be large; an effect the other way counts as inactive or inconclusive.
SMILES,Luciferase inh,HEK293 tox,3T3 cytotox,hNpr1 antagonist,GPT2 inhibitor
Cc1cc(Cl)ccc1S(=O)(=O)N1CCCC(Cn2c(C)nc3cccnc32)C1 (stereo unspecified),.,20µM,11µM,?,.
Cc1nnc(-c2cc(-c3cccnc3)ccn2)n1CCN1CCOCC1,.,.,?,.,.
Oc1cccc(-c2cc(C3=CCOCC3)c3cncn3c2)c1,.,?,100µM,.,?
O=C(N1CC(Oc2ccc(-c3noc(-c4ccccc4)n3)cc2)C1)C1(c2ccccc2)CC1,.,.,.,.,.
CN(C)c1ccc(CNC2(Cc3cc(-c4ccccc4)on3)COC2)cc1,.,89.1µM,.,.,.
COc1ccc(CNC(=O)C2CN(C(C)C)C(=O)N2)cc1 (stereo unspecified),/,.,.,/,.
COc1ccc(CN2C[C@H]3CN(Cc4ccc(S(C)(=O)=O)cc4)CCN3C2=O)cc1,.,?,.,?,.
O=C(NCc1cccnc1)[C@@H]1C[C@@H](c2ccc(F)cc2)N(CCOc2ccccc2)C1,.,?,?,.,.
CNC(=O)c1cc(C2CC2)nc2onc(C3CCCN(C(=O)c4ccccc4C)C3)c12 (stereo unspecified),/,.,.,/,/
COC(=O)[C@H](Cc1ccccc1)NC1CCN(c2cccc(NC(=O)CC3CCCC3)c2)CC1,.,40µM,?,?,.
O=C(NCCc1ccc(Cl)cc1)C1CCN(C(=O)c2ccc(-c3cccs3)cc2)CC1,/,45µM,?,/,/
Cc1ccc(NC(=O)N2CCC(CCNC(=O)C(C)C)CC2)cc1F,?,.,.,.,.
Cc1nn2c(c1-c1ccccc1C(C)C)N(Cc1ccc(F)cc1)CCC2,.,50µM,28µM,.,.
O=C(c1ccc2cc[nH]c2c1)N1CCC2(CC1)N=C(c1ccccc1)NO2,28µM,?,.,.,.
Cc1ccc(CN2CCC3(Cc4ccccc4NC3=O)C2)cc1 (stereo unspecified),.,?,.,.,.
O=C(NC1CCN(c2cc(-c3ccc(Cl)cc3)[nH]n2)CC1)c1ccc2[nH]ccc2c1,.,39.8µM,35.5µM,.,.
CC1(CCCCc2ccccc2)COc2ccc(C(=O)N3CCOCC3)cc2N1 (stereo unspecified),.,?,?,?,?
COc1ccccc1-c1cccc(C(=O)O)c1,/,.,.,/,.
COc1ccc(C(=O)NC2CCCN(c3ccnc4ccnn34)C2)cc1 (stereo unspecified),/,32µM,?,/,.
O=C(O)CCC(=O)N1CCC2(CC1)Cc1ccccc1N(C(=O)c1ccc(Cl)cc1)C2,/,.,32µM,/,.
CCN1c2cc(C(=O)NCc3cc(F)ccc3F)ccc2C(=O)N2CCCCCC21 (stereo unspecified),.,?,?,.,.
CC(C)c1ccc(CC(=O)N2CCCc3ncc(C(=O)N4CCCC[C@@H]4Cc4ccccc4)cc32)cc1,.,45µM,35µM,.,?
Cc1cnc(C2CCN(Cc3ccccc3)C2)n1Cc1ccccc1 (stereo unspecified),/,?,?,/,.
Cc1ccsc1CN1CCCOCCNC(=O)[C@@H]2CCCC[C@@H]21,.,?,.,.,.
Fc1ccc(C2Cn3cnc(-c4nc(-c5ccc6c(c5)OCO6)no4)c3CO2)cc1 (stereo unspecified),?,?,25µM,.,.
SMILES,Luciferase inh,HEK293 tox,3T3 cytotox,hNpr1 antagonist,GPT2 inhibitor
COc1ccccc1-c1nc2cnccn2c1NCCC(=O)Nc1ccc2c(c1)OCO2,.,.,.,.,?
CC1(C(=O)NCc2ccc(F)cc2)COCc2cnc(Nc3ccccc3)nc21 (stereo unspecified),.,79µM,?,?,.
COc1ccccc1Nc1ccnc(N2CCCC(C(=O)N3CCCCC3)C2)n1 (stereo unspecified),/,35µM,35µM,/,.
Cc1cc(C)c2[nH]c(C(=O)N3CCN(Cc4ccccc4)C(=O)C3C)c(C)c2c1 (stereo unspecified),.,35µM,25µM,.,.[11.5 µM]
CN1C[C@@H](NC(=O)Nc2ccccc2)C[C@H]1c1nc(-c2ccccc2)no1,.,?,.,.,.
Cc1nn(-c2ccccc2)c2c1C(C(C)C)N(C1CCN(C(=O)c3ccc(F)cc3)CC1)C2=O (stereo unspecified),/,35µM,?,/,/
CC(C)CC(=O)N1CCC(Oc2nccnc2N(C)C)C1 (stereo unspecified),32µM,.,.,.,.
Cc1ccc(C2=NC3(CCN(C(=O)Cc4ccc(Cl)cc4)CC3)ON2)cc1,.,.,.,.,.
Cn1cc(-c2ccnc(N3CCOCC3)c2)c2nc(COc3ccc(Cl)cc3)cn2c1=O,?,?,28µM,?,.
NC(=O)c1cccc(-c2cc3c(cn2)CN(CCc2ccccc2)CCN3)c1,?,?,89.1µM,.,.
O=C(NC1CCN(c2ccnc3ccnn23)CC1)c1ccc(Cl)cc1,/,44.7µM,?,/,.
O=C(NCC1CCNC1)C1CCN(c2nc(-c3ccccc3)nc3c2CCC3)CC1 (stereo unspecified),.,?,79µM,.,?
COc1ccccc1Cc1nccc(C2(c3ccccc3Cl)CCNCC2)n1,.,?,22.4µM,.,.[11.5 µM]
CC(C)c1noc(C2CCCN(Cc3cn(C(C)C)c4ccccc34)CCC(=O)NCC2)n1 (stereo unspecified),.,40µM,?,.,.
O=C(c1ccc(F)cc1)N1CCc2nc(-c3ccccc3)nc(-c3ccc(Cl)cc3)c2C1,.,?,?,.,.
COc1ccc(F)cc1-c1cccc(C(=O)NCCNC(=O)Nc2ccc(Cl)cc2)c1,/,?,32µM,/,.
O=C1CO[C@H]2CCN(Cc3ccncc3Cl)CC[C@@H]2N1c1ccccc1,.,45µM,79µM,.,.
Fc1ccc(CN2CCC3(CC(c4cccc(C(F)(F)F)c4)=NO3)C2)cc1 (stereo unspecified),/,?,?,/,.
COc1ccccc1N1CCCc2ncc(C(=O)NCCc3ccccc3)cc21,.,?,?,.,.
Cc1ccccc1CN1Cc2nc(-c3ccccc3)ccc2OCC1=O,.,89.1µM,?,.,.
CC(C)(C)c1ccc(C(=O)Nc2nc3c(s2)C[C@@H]2[C@](C)(CO)[C@H](O)CC[C@@]2(C)[C@@H]3CC(=O)NCc2ccco2)cc1,?,?,?,.,.
O=C1NCc2ccccc2CC12CCN(Cc1ccc(-c3ccccc3)cc1)CC2,/,31.6µM,25.1µM,/,.
O=C(c1ccc2c(c1)OCO2)N1CC(c2noc(C3CCCN3CC3CC3)n2)C1 (stereo unspecified),.,.,.,.,.
COc1cc2c(cc1OC)C(CNC(=O)C1CCCC1)N(C(=O)Nc1cccc(C)c1)CC2 (stereo unspecified),.,?,.,.,.
Cn1ncc2c(C(=O)Nc3cccc(Cl)c3)cc(-c3ccc(Cl)cc3Cl)nc21,/,22µM,32µM,/,.
CN(C)c1cccc(C(=O)Nc2ncc(-c3cccc(F)c3)c3c2OCC3)c1,.,?,?,.,.
COc1cccc(NC(=O)c2ccc3c(c2)N(C)C2CCCCN2C3=O)c1 (stereo unspecified),?,?,?,.,.
O=C(O)c1cnc(-c2cc(NCc3ccccn3)nc3[nH]ccc23)c(Cl)c1,40µM,.,.,.,.
O=C(NCc1ccc(F)cc1)N1CCc2nnc(C3CC3)n2CC1,/,.,?,/,.
